Rows were chosen to be rich in hits. Some 2.5% of all compounds tested hit in one or more screens of this group.
Cruzain Triton: inhibitors of Trypanosoma cruzi cruzain with detergent. hit rate 0.43% among 200,000. P25779. purified cruzain, Z-FR-AMC fluorescence, 0.01% Triton. Potency, µM, for inactives: max response, negative = inhibition, hits mostly inhibitors;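 note: plate controls were neutral wells for no effect and buffer without enzyme for full effect; nearly all actives have a fitted effect of over 40% in size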
Target sequence (P25779 123-467 limits assumed): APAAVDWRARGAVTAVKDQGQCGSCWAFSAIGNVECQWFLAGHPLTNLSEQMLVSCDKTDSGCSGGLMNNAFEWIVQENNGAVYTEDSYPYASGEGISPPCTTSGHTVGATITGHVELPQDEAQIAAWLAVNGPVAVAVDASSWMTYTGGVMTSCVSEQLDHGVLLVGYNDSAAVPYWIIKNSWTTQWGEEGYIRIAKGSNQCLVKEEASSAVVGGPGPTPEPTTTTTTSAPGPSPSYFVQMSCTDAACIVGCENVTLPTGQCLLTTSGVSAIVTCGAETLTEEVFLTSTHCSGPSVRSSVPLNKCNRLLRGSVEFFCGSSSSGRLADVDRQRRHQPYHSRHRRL
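Sodium acetate buffer (100 mM, pH 5.5) containing 5 mM DTT and 0.01% Triton X-100 hosted 1.5 nM cruzain and test compound for 15 min at room temperature. Cleavage of 2 uM Z-FR-AMC was then tracked by fluorescence.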
Cruzain noTriton: cruzain (T. cruzi) inhibition without detergent. purified cruzain, Z-FR-AMC fluorescence, no detergent. Potency, µM, for inactives: max response, negative = inhibition, usual class: inhibitors. hit rate 2.3% among 200,000. AID 1476;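 note: plate controls were enzyme without inhibitor for no effect and buffer without enzyme for full effect; nearly all actives have a fitted effect of over 40% in size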
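Detergent-free condition (0.00005% Triton X-100) in acetate buffer pH 5.5 with DTT. 1.5 nM enzyme and compound were pre-mixed 15 min, then 2 uM Z-FR-AMC substrate added; reaction progress from fluorescence change between first and third reads (60 s).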
Starred values were filed as active, the others as inactive; ? = inconclusive. Calls come from the whole dose curve; as a rule, active = well fitted curve in the direction sought with a large enough effect; inconclusive = small, poorly fitted or top-dose-only effect, or another doubt; inactive = no such curve, though single readings can be large; an effect the other way counts as inactive or inconclusive. Potency is the fitted concentration of half-maximal effect.

SMILES	Cruzain Triton	Cruzain noTriton
CC(=O)NC(NC(=S)Nc1ccc(N=Nc2ccccc2C)cc1C)C(Cl)(Cl)Cl (configuration not stated)	-3%	7.9µM*
COc1ccc(Cl)cc1NC(=O)CSc1nc2c(oc3ccccc32)c(=O)n1Cc1ccco1	-1%	-3%
CN(C)c1ccc(-c2nn3c(-c4ccc(Cl)cc4Cl)nnc3s2)cc1	2%	?
Cn1cc(C(c2ccccc2)c2ccc(Cl)s2)c2ccccc21 (configuration not stated)	-3%	?
COc1ccc(-n2c(=O)cnc3cnc(OC)nc32)cc1	-2%	-1%
COc1ccc(N(CC(=O)N2CCN(c3ccc(F)cc3)CC2)S(=O)(=O)c2c(C)nn(C)c2C)cc1	-3%	?
CCOc1ccc2nc(N/C(N)=N/C(=S)Nc3cccc(C)c3)nc(C)c2c1	-3%	32µM*
Cc1ccccc1Nc1c(-c2ccco2)nc2c(C)cccn12	-7%	-2%
Cc1cccc(NC(=O)Nc2cccs2)c1C	-8%	-10%
CCCn1c(-c2ccc(F)cc2)nc2c(NCCCCN3CCCC3)nc(C)nc21	-3%	-1%
O=C1NC(=S)S/C1=C\c1ccc(SCc2ccccc2)o1	-22%	-16%
O=c1ccn(C2OC(COP(=O)(O)OP(=O)(O)OP(=O)(O)O)C(O)C2O)c(=O)[nH]1 (configuration not stated)	7%	-6%
O=c1[nH]c2ccc(Cl)cc2c(O)c1-c1ccccc1	1%	0%
CC(=O)Nc1ccc(N2N=C(C)C(N=Nc3ccccc3)C2=O)cc1 (configuration not stated)	-5%	?
O=C(O)c1cc[c]([Hg][S]c2ncnc3nc[nH]c23)cc1	-1%	18%
O=C(Nc1nc(-c2ccccc2)c(C(=O)c2ccccc2)s1)c1ccc(S(=O)(=O)N2CCCC2)cc1	-2%	25µM*
OC[C@@H]1[C@@H](c2ccccc2)C(c2ccccc2)=NN1c1ccccc1	0%	28µM*
CCOc1ccccc1CNC(=O)c1cnc2sc(N3CCC(C)CC3)nn2c1=O	3%	11%
Cc1cccc(S(=O)(=O)Nc2nc3ccccc3nc2Nc2ccc3c(c2)OCO3)c1	-6%	16µM*
O=C(N/N=C/c1cn(CCOc2ccccc2)c2ccccc12)c1ccncc1	-10%	?
Cc1ccc(NC(=O)Cn2nnc(C(=O)NCCc3ccccc3)c2N)cc1Cl	-4%	?
CCc1ccc(-n2cc(-c3ccc([N+](=O)[O-])cc3)[nH]c2=S)cc1	-5%	25µM*
Cc1ccc(C)c(NC(=O)C(Sc2ncnc3ccccc23)c2ccccc2)c1 (configuration not stated)	2%	0%
CCCN(CCC)CCNC(=O)c1cc2c(=O)n(C)c3ccccc3c2n1C	16µM*	?
Cc1cccc2sc(N)nc12	8%	-3%
SMILES	Cruzain Triton	Cruzain noTriton
CC(C)(C)C(=O)Oc1cc(N)n(S(=O)(=O)c2ccc(F)cc2)n1	-3%	2%
O=[N+]([O-])c1ccc(Cl)c(/C=N/N2CCN(Cc3ccc(Cl)cc3)CC2)c1	-7%	-3%
O=C(Nc1ccc(NC(=S)NC(=O)c2cccs2)cc1)c1ccccc1	-4%	14%
Cc1sc(NC(=S)NC(=O)CCc2ccccc2)c(C(N)=O)c1C	0%	4µM*
CCOC(=O)c1cc(S(=O)(=O)N2CCN(c3ccc(F)cc3)CC2)[nH]n1	-2%	7%
COC(=O)c1ccccc1NC(=O)CCC(=O)N1CC(C)Sc2ccccc21 (configuration not stated)	-6%	3%
CC1CCCN(c2ccc(/C=C(\C#N)c3nn(-c4ccccc4)c(N)c3C#N)cc2[N+](=O)[O-])C1 (configuration not stated)	-4%	-29%
CCC1CN2CCC1CC2[C@@H](NC(=S)Nc1cc(C(F)(F)F)cc(C(F)(F)F)c1)c1cccc2ccc(OC)cc12 (some centres not stated)	-4%	2%
COc1ccc(C2/C=C\CC(NC(=O)OCC3c4ccccc4-c4ccccc43)CC(=O)N2Cc2ccccc2F)cc1 (configuration not stated)	1%	13µM*
Cc1c(NC(=O)c2ccc(Cl)cc2)cc(C(C)C)c(O)c1S(=O)(=O)c1ccc(Cl)cc1	0%	32µM*
OCc1ccccc1N=c1ssnc1Cl	-3%	25µM*
CC1CCC(C(C)C)C(OC(=O)C2=C3c4ccccc4S(=O)(=O)N3CC2)C1 (configuration not stated)	?	32µM*
COC(=O)C1(C(=O)OC)CC(CO)C(=O)[C@H]1c1ccccc1 (some centres not stated)	2%	-9%
C=C(C)Cn1c(SCC#N)nc2ccccc2c1=O	1%	-11%
Cc1ccc(C(C)C)c(OCCSc2nc(-c3cccs3)nc3cc(=O)[nH]n23)c1	1%	7.9µM*
O=[N+]([O-])c1cccc(/C=C/c2nc(C=Nc3ccccc3)c(O)o2)c1	0%	13µM*
Cc1ccc(/C=C/C(=O)Nc2sc3c(c2C#N)CCCC3)o1	-5%	7.9µM*
COc1cc(-c2nc(Cn3nnc(C(=O)Nc4cc(C)cc(C)c4)c3C)c(C)o2)cc(OC)c1OC	0%	?
COc1cc(-c2nc(Cn3nnc(C(=O)Nc4ccccc4)c3C)c(C)o2)cc(OC)c1OC	-7%	?
COc1ccc(-c2csc3nc(-c4ccc(F)cc4)oc(=O)c23)cc1OC	-3%	14%
CC(C)c1ccc(NC(=O)CSc2nc3c(c(=O)[nH]2)CCC3)cc1	2%	13µM*
CS(=O)(=O)N1CCN(c2ccc(NC(=O)c3ccc(-c4ccc(Cl)cc4)o3)cc2)CC1	3%	?
COc1cc(N=c2ssnc2Cl)cc(OC)c1	-12%	16µM*
Cc1cc(NC(=O)c2ccc(COc3ccc(Cl)c(C)c3)o2)no1	-2%	25µM*
NC(=O)CS(=O)C[C@H](N)C(=O)O (some centres not stated)	10%	-5%
SMILES	Cruzain Triton	Cruzain noTriton
Cc1ccc(-n2cc(C(=O)OCc3ccc(F)c(F)c3)c3ccccc3c2=O)cc1	0%	-7%
Cc1ncc([N+](=O)[O-])n1C[C@H](O)CCl	-2%	-4%
Cc1ccccc1OCC(=O)Nc1sc(C(=O)Nc2cccc(C)c2C)c(C)c1C#N	5%	7.9µM*
O=C(Nc1ccc2c(c1)OCO2)C1CCN(S(=O)(=O)c2cccs2)CC1	-1%	?
CC(C)c1ccc(CN(Cc2ccco2)c2cnc(S(C)(=O)=O)nc2C(=O)Nc2ccccc2)cc1	-4%	?
Cc1cccc(C(=O)Nc2c(C(=O)NCc3ccc(Cl)cc3)sc3nc(C)cc(C)c23)c1	-1%	15%
CC(C)c1ccc(NC(=O)c2cc3c(s2)-c2ccccc2SC3)cc1	-4%	10µM*
CCOC(=O)C(Cc1c[nH]c2ccccc12)NC(=O)COc1ccc(Cl)cc1 (configuration not stated)	-8%	11%
COc1ccccc1/C=C/c1nc(C#N)c(N2CCCCC2)o1	-25%	-1%
Cc1cc(C)cc(-n2c(C)cc(/C=N/NC(=O)c3cccc([N+](=O)[O-])c3C)c2C)c1	-4%	?
O=C(CS(=O)(=O)c1cccc2nsnc12)Nc1ccccc1Cl	-3%	-5%
c1ccc2c(NCCN3CCOCC3)nc(-c3ccoc3)nc2c1	3%	5%
